JMJD2A Tudor inh: JMJD2A Tudor domain (human) inhibition. AlphaScreen JMJD2A-Tudor / H3K4me3 peptide binding. O75164. 390,000 compounds, 4.4% hits. Potency, µM (highest dose often 114 µM), inactives show top-dose activity change, negative = inhibition, hits mostly inhibitors; also: potency is read from the fitted curve at half-maximal effect; % is scaled to controls: 0 for no effect and ±100 for the full control effect; nearly all actives have a fitted effect of over 50% in size
PLK1 PBD block: inhibitors of human PLK1 polo-box domain binding; Plk1 PBD binding of FITC phosphopeptide, fluorescence polarization; Potency, µM, inactives show max response, negative = inhibition, most hits filed as inhibitors; 360,000 compounds, 2.8% hits; AID 720504; also: potency is read from the fitted curve at half-maximal effect; series mostly up to about 57 µM; % is scaled to controls: 0 for no effect and ±100 for the full control effect; nearly all actives have a fitted effect of over 65% in size
HP1b binding inh: blocks HP1-beta chromodomain binding to methylated histone tails; P83916; AlphaScreen HP1-beta / biotin-H3K9me3 peptide binding; Potency, µM (titrated, usually from 114 µM), for the others: at the highest dose activity change, negative = inhibition, usual class: inhibitors; 390,000 compounds, 0.56% hits; AID 540317; also: potency is read from the fitted curve at half-maximal effect; nearly all actives have a fitted effect of over 70% in size
Target sequence (P83916 whole entry, looked up): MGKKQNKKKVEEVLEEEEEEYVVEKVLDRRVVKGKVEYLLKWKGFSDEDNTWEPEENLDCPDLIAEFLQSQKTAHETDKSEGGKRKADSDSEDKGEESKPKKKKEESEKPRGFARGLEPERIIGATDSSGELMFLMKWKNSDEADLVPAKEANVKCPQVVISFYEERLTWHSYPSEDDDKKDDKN
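HP1-beta protein (50 nM final) preincubated 30 min at room temperature with biotinylated H3(1-18)K9me3 peptide (50 nM) in PBS pH 7.4, 0.01% Tween-20, then compound added for 30 min. AlphaScreen streptavidin donor/nickel chelate acceptor beads (10 ug/mL final), 30 min dark, luminescence read.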
PI5P4Ka inh: blocks human PI5P4K alpha kinase activity; P48426; PI5P4Kalpha enzyme, ADP-Glo luminescence, 60 min; active compounds read low; max response, %; 330,000 compounds, 1.2% hits; AID 652105; active = max response of -50% or lower; inconclusive = between -30% and -50%; inactive = -30% or higher; also: value at the top dose of about 77 µM; % is scaled to controls: 0 for no effect and ±100 for the full control effect
Target sequence (P48426 whole entry, looked up): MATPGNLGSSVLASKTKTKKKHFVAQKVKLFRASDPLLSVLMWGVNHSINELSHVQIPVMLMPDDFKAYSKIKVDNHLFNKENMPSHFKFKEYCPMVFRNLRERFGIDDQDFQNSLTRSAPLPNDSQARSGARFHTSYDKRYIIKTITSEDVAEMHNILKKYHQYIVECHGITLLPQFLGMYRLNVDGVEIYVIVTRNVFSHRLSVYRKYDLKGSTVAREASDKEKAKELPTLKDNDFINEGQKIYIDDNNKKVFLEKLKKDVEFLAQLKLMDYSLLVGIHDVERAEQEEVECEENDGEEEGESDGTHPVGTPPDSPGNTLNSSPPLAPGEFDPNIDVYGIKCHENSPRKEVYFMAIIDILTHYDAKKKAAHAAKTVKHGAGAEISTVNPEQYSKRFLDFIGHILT
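Quantitative HTS of the MLSMR library against PI5P4Kalpha with substrate. ATP added last at 5 microM final; room temperature, 60 minutes. Remaining ATP depleted, ADP converted and read as luminescence.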
BAZ2B block: BAZ2B (human) inhibition. Q9UIF8. 360,000 compounds, 4.4% hits. Potency, µM (highest dose often 114 µM), for inactives: top-dose activity change, negative = inhibition, hits mostly inhibitors. AlphaScreen BAZ2B-H3K14Ac peptide displacement; also: potency is read from the fitted curve at half-maximal effect; % is scaled to controls: 0 for no effect and ±100 for the full control effect; nearly all actives have a fitted effect of over 60% in size
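Inhibition is scored as reduced AlphaScreen emission. The BAZ2B/b-H3(5-23)K14Ac complex (50 nM each) in PBS pH 7.4, 0.01% Tween-20 meets compound (up to 110 uM) for 30 min at RT before bead addition.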
G9a inh: G9a (human) methyltransferase inhibition | 350,000 compounds, 8.8% hits | Potency, µM (top dose mostly 102 µM), inactives show top-dose activity, negative = inhibition, most hits filed as inhibitors | AID 504332 | G9a H3K9 monomethylation, AlphaScreen, 2 h | Q96KQ7; also: potency is read from the fitted curve at half-maximal effect; % is scaled to controls: 0 for no effect and ±100 for the full control effect; nearly all actives have a fitted effect of over 75% in size
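Chemiluminescent proximity detection of H3K9 monomethylation, read after 10 min bead incubation in the dark. Reaction: 20 nM G9a, 500 nM biotin-H3K9 peptide, 20 uM SAM cofactor, 2 h, room temperature, following 15 min enzyme-compound preincubation.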
Active calls of the source: *; ? = inconclusive; . = not tested or not shown; [ ] = another dose, or the depositor's remark. A selection: hits, their analogues and other compounds. The true share with any hit is near 12%. Unless noted, calls follow the shape of the dose curve; as a rule, active = well fitted curve in the direction sought with a large enough effect; inconclusive = small, poorly fitted or top-dose-only effect, or another doubt; inactive = no such curve, though single readings can be large; an effect the other way counts as inactive or inconclusive.

SMILES | JMJD2A Tudor inh | PLK1 PBD block | HP1b binding inh | PI5P4Ka inh | BAZ2B block | G9a inh
Cc1ccc2oc(=O)c(/C=C(\O)c3cccs3)nc2c1 | -2.1% | 29.2% | 22.2% | 5.9 | -24.2% | ?
O=C(COc1cccc(F)c1)N1c2ccccc2Sc2ccccc21 | 56.2µM* | -4.5% | ? | 11.4 | -2.0% | 7.2%[59 µM]
CCOC(=O)c1ccc(Nc2c(-c3cccc(O)c3)nc3nc[nH]n23)cc1 | -34.3% | . | 13.2% | . | -31.1% | ?
O=S(=O)(N/N=C\c1c(F)cccc1Cl)c1ccc(Cl)cc1 | -15.4% | 15µM* | 49.4% | 0.2 | 2.2% | -23.1%[59 µM]
CCN(c1ccccc1)S(=O)(=O)c1cc(NC(=O)CN2CCN(C)CC2)ccc1Cl | 0.891µM* | -2.9% | ? | 0.1 | . | .
CC1=C(C(=O)N(C(C)C)C(C)C)CC(CC(=O)NCCc2ccccn2)C(=O)N1CCCN1CCCC1=O (stereo not drawn) | . | -6.9% | . | -0.6 | . | .
c1cc(-c2ccc(CN3CCOCC3)cc2)n2ccnc2c1 | . | -10.6% | . | -6.0 | . | .
COc1cc(/C=N/N2CCCCC2)cc([N+](=O)[O-])c1O | ? | -13.1% | -21.0% | -22.9 | 44.7µM* | 50.1µM*
C#CCOCCOCCOCCNc1nc(N2CCN(C(=O)C(Cc3ccc(O)cc3)n3cc(C(N)CC(C)C)nn3)CC2)nc(N2CCN(C(=O)C(Cc3cc4ccccc4[nH]3)n3cc(C(N)C(C)CC)nn3)CC2)n1 (stereo not drawn) | . | . | . | . | 50.1µM* | ?
CCCCCC1NC(=O)NC1CCCCCC(=O)O (stereo not drawn) | -10.0% | 0.0% | 40.5% | -3.8 | 0.6% | 0.5%[12.7 µM]
CCOc1ccc(NC(=O)CCc2c(C)nc3cc(-c4ccc(Cl)cc4)nn3c2C)cc1 | -12.8% | . | 18.6% | . | -19.5% | 0.708µM*
COc1ccc(OCCn2cncn2)cc1 | 7.94µM* | -2.0% | -13.5% | -1.9 | 56.2µM* | 22.4µM*
C=CC(n1cncn1)C(O)(c1ccccc1)c1ccccc1 (stereo not drawn) | -21.3% | -11.4% | 15.9% | -6.7 | -5.1% | 22.2%[2.33 µM]
O=C(O)CSc1cccc[n+]1[O-] | -17.7% | -1.3% | 5.6% | -4.4 | -22.9% | ?
N#CC(c1nc2ccccc2nc1N1CCCC1)S(=O)(=O)c1cccs1 (stereo not drawn) | ? | ? | -4.3% | . | -29.8% | 12.6µM*
C/C(=N\Nc1nncc2ccccc12)c1ccc(OCC(=O)N(C)C)cc1 | -23.8% | -3.1% | -18.5% | -3.7 | ? | 44.7µM*
OC(c1ccccc1)C(NCc1ccccc1)c1ccccc1 (stereo not drawn) | . | -5.0% | . | -1.9 | . | .
CCN(CC(=O)Nc1c(C(=O)OC)[nH]c2ccc(C)cc12)c1ccc2c(c1)OCO2 | 44.7µM* | -2.4% | -6.9% | . | 39.8µM* | 35.5µM*
COCC(=O)N(C)c1nnc(-c2ccccn2)s1 | -2.3%[11.4 µM] | -27.4% | 35.5% | 0.5 | 56.2µM* | 1.9%[12.7 µM]
CN1CCN(c2nc(-c3cccs3)cs2)CC1 | ? | -5.6% | -15.0% | -6.5 | ? | 35.5µM*
Nc1ccc2c(c1)C/C(=C/c1ccco1)C2=O | -33.3% | ? | -15.4% | -74.1* | ? | 7.08µM*
O=C(NCCc1ccco1)C(=O)NCC1CCCN1S(=O)(=O)c1ccccc1 (stereo not drawn) | -18.6% | -8.9% | ? | -6.3 | -0.8% | -3.5%[0.501 µM]
COc1ccc(/C=N/Nc2ncc(-c3ccccc3)cn2)c(OC)c1 | ? | -12.4% | 10.2% | . | -5.3% | -7.1%[59 µM]
COc1cc(S(=O)(=O)N2CCN(Cc3ccccc3)CC2)ccc1Br | -11.5% | -6.2% | 18.4% | -1.6 | 4.2% | 44.7µM*
O=C(NCCN1CCCC1)c1ccccc1Cl | -16.2% | -7.0% | 19.2% | -2.1 | -4.4% | -42.1%
SMILES | JMJD2A Tudor inh | PLK1 PBD block | HP1b binding inh | PI5P4Ka inh | BAZ2B block | G9a inh
CCCCc1ccc(-n2nc3cc(C)c(NC(=O)Cc4ccccc4)cc3n2)cc1 | 50.1µM* | . | 9.8% | . | ? | 1.41µM*
COc1ccc(C(=O)CC(C(=O)O)c2ccc3c(c2)OCO3)cc1OC (stereo not drawn) | . | 3.8% | . | -1.9 | . | .
CCc1ccc(-c2cc(N)n(-c3ccccc3)n2)cc1 | ? | 3.2% | ? | 7.9 | . | 44.7µM*
COc1ccc(-c2csc(Nc3ccccc3)[n+]2CC(O)c2ccc([N+](=O)[O-])cc2)cc1 (stereo not drawn) | ? | -3.6% | ? | 7.9 | ? | 14.1µM*
COc1ccc(NC(=O)c2ccccc2)c([N+](=O)[O-])c1 | -35.7% | -1.3% | -22.9% | 7.2 | ? | 79.4µM*
CC(C)(CO)[C@H](O)C(=O)NCCCO | . | . | . | . | . | 16.3%[21.5 µM]
Cc1cc(NC(=O)CN2CCN(c3cccc(Cl)c3)CC2)no1 | -14.4% | 1.3% | 16.4% | -3.0 | -17.7% | -4.2%
COc1ccc(N(C)S(=O)(=O)c2ccc(C)cc2)c([N+](=O)[O-])c1 | -27.4% | -2.8% | 7.2% | -2.7 | -28.6% | ?
COc1cc(CNn2c(C)n[nH]c2=S)cc(Br)c1OCc1ccc(F)cc1 | -31.2% | -9.3% | 2.7% | 5.4 | ? | 22.4µM*
CC1=C(C(=O)Nc2ccccc2)C(c2ccc[nH]2)n2ncnc2N1 (stereo not drawn) | 22.4µM* | . | -28.5%[57 µM] | . | 8.91µM* | ?
COCc1ccc(C(=O)N2CCCC(N3CCN(c4cccc(Cl)c4)CC3)C2)s1 (stereo not drawn) | . | 1.3% | . | 2.0 | . | .
COc1cc2c(cc1OC)CN(Cc1ccc(F)cc1)CC2 | 3.16µM* | 336.3% | -16.9%[57 µM] | 8.4 | 50.1µM* | ?
COc1cc(O)c(C(CCN2CCN(c3ccccc3)CC2)c2ccc(N(C)C)cc2)c(OC)c1 (stereo not drawn) | 10µM* | 4.4% | 20µM* | 1.9 | 7.94µM* | ?
Cc1cccc(OCc2nnc(SCC(=O)NCCc3ccccc3)o2)c1 | -1.3% | -2.5% | 24.3% | . | -15.3% | 10.7%
CCC(=O)Nc1ccc(C2C(=O)c3ccccc3C2=O)cc1 | ? | 23.8µM* | ? | -6.1 | ? | 33.7%[0.501 µM]
CC(C)OCCCN(Cc1ccco1)C(=O)c1cc2c(s1)-c1ccccc1OC2 | 113.8% | . | 154.0% | . | 102.0% | 144.3%[59 µM]
CCOC(=O)c1cccc(NC(=O)CCc2c(C)nc3cc(-c4ccc(Cl)cc4)nn3c2C)c1 | -10.1% | . | 28.0% | . | -14.9% | -18.9%[59 µM]
CCN(CC)CCC(c1ccc(N(C)C)cc1)c1c(O)cc(OC)cc1OC (stereo not drawn) | 39.8µM* | 3.5% | ? | 4.5 | 50.1µM* | ?
O=C1C2=C(Nc3ccccc3SC2c2ccc(Cl)c(Cl)c2)c2ccccc21 (stereo not drawn) | 8.91µM* | . | ? | . | . | 12.6µM*
COc1ccc(CN2CCC(C(=O)N3CCCC(C)C3)CC2)cc1OC (stereo not drawn) | 17.8µM* | -5.7% | -15.5% | -4.6 | 50.1µM* | 17.8µM*
[O-][n+]1c2ccccc2c2n1CCN=C2c1ccc(Cl)cc1 | -13.4% | 2.0% | 41.1% | 1.5 | -4.4% | 10.3%[2.33 µM]

Compound activity deposited in PubChem by National Center for Advancing Translational Sciences (NCATS).
